About 1,400 (4.5%) of roughly 31,000 sequences were called active.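 The calls were made as follows: active = median seed-adjusted z-score above 1 or below -1; inactive = the rest.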 Shown is part of a subset that was picked to be rich in actives.

This experiment is described as follows: Novel Modifiers of Survival Motor Neuron (SMN) Protein: Gene Identification via Genome-wide siRNA Screen.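 Also: luminescence tracks full-length SMN protein made from the SMN2 reporter.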 The note with it: HEK293T SMN2-luciferase reporter, siRNA knockdown, 72 h; actives lie on both sides. Summed up:
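HEK293T cells stably carrying an SMN2 promoter/splicing cassette–luciferase reporter were reverse-transfected with 1 pmol siRNA per well (druggable-genome library, 3 siRNAs per gene) and grown 72 h at 37 °C. Luminescence, normalized to negative-control siRNA and log10-transformed, was scored as MAD.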
In general terms: Reporter assays use an easily measured gene product as a stand-in for the process of interest.
With CUAUAUGAAUCACUAUACATT against ZNF181, the median seed-adjusted z-score is -0.154 (inactive).
On to CGUGGUACCAGACAUCUGATT against CCL17, for which the median seed-adjusted z-score is 0.178 (inactive).
Next, GGAUGUUCACAACCGAAUUTT against CTNNB1: 0.0802 (inactive); GGUCGAGUUCUACUACAAATT against IPO11: -0.245 (inactive); AGCUACCGAUGGAAGAGGATT against CLK3: -1.11 (active).
Consider CCGCGAAGAUGUUAGCAUUTT against PRSS12, for which the median seed-adjusted z-score was 0.119 (inactive).
For the sequence CGAGUACCGGGUCAAGAUATT against PLXND1, the median seed-adjusted z-score is -0.064 (inactive).
Next, CAGACUGAAGGGUUCCGAATT against MLH3: 0.228 (inactive); GCAGAGGAGUCAAUGCUAUTT against ARL8B: -0.477 (inactive).
Next, GGAAGGACUGCGAACCUUATT against POLM: -1.55 (active).
Under CCUCACACUUGAUUCAGUUTT against RPP38 stands 0.07 (inactive); under CUUUGUCAGAGAUCACUUATT against PIPOX, 1.06 (active); under CCCAGGAACUGCUAACGAATT against SETMAR, 0.191 (inactive).
In the case of AGAGGAACUUUAUUCUUGATT against HNRNPUL2, the median seed-adjusted z-score is -0.0273 (inactive).
On to GACAAAAAGUCCAACCCUATT against CYB5R3, for which the median seed-adjusted z-score was -0.901 (inactive).
In the case of GCUCUAACCUCACUAAUCATT against ZNF256, the median seed-adjusted z-score was 0.00739 (inactive).
For the sequence GGAUAUUAGUGUCGUGCAATT against ARHGEF7, the median seed-adjusted z-score is 0.185 (inactive).
In the case of CCAAUGAUGUAUGAUCUAATT against UBE3A, the median seed-adjusted z-score is 0.0949 (inactive).
Next, GGGUAAACGAUUCCAGCAATT against N-PAC: 0.0542 (inactive); CCGCUUCACAGGUAGUUAATT against NUP93: 1.01 (active); ACUUCUACAUCAACGACAATT against ALDH4A1: 0.0362 (inactive).
Next, CGGUUAGAUUUGGACAGUATT against ARHGAP9: 0 (inactive); GUAUCGCUGUUUCUACGGUTT against LILRA1: -0.231 (inactive).
Regarding GCAUAGAGGAGAUCUGUGATT against PROC, the median seed-adjusted z-score is -0.228 (inactive).
Next, GCUCGUGAUUGAUGCUGCATT against NGB: 0 (inactive); CCUCGAUUCCAUUAUCAUUTT against RECQL4: 0.475 (inactive).
Under AGGUCAACACGGAGCUCAATT against CHRM1 stands 1.1 (active); under GCUACACUCAACUACCUGATT against ADCY5, -0.123 (inactive); under GGCUGAUUACGUUCGGGAATT against MYL2, -0.0369 (inactive).
Next, GCUUUUAUCCUAGACAUCATT against PAQR8: 0 (inactive).
As for GCUACAGUCUCUACCCUGATT against BARX1, the median seed-adjusted z-score is 1.63 (active).
Turning to CAGUGGAUAUCUUGACCUATT against LDHA, the median seed-adjusted z-score is 0.401 (inactive).
Next, GCUAUAUCAGGAUGAGAUATT against ATG5: -0.0597 (inactive); GCUGAAAUCAAAAAGCGGATT against RAB1B: 1.55 (active); GCUUCAAUGAGACAACCCUTT against IP6K2: -0.193 (inactive).
Next, CAUUCGCUCUGGUACUUAUTT against CRYZ: -0.809 (inactive); GCUUAGGUCUUGCUCUCAATT against YWHAE: 1.38 (active); GAAUGUUGACUCUACUGCATT against POLR3K: 0.504 (inactive).
For GAUGGGUUCUUGAACAUAUTT against EXOG, the median seed-adjusted z-score was 0.746 (inactive).
Under CCAUCUACAUCAGAGUCCATT against BTN1A1 stands 0.291 (inactive); under GAAUUGGAGUGAUUCGAAUTT against NETO2, -0.136 (inactive).
On to GACCCUCGAUUACUAUUCATT against OMA1, for which the median seed-adjusted z-score is 0 (inactive).
Turning to GGAAAUUACGGCUACAGAATT against AP1S3, the median seed-adjusted z-score was 0.153 (inactive).
As to GCACAGAGGAACGAACUAATT against PSMC5, the median seed-adjusted z-score is -1.06 (active).
Next, CCCUUAAACUCGAACCCAATT against HLX: 0.379 (inactive).
Next, GGAAGAGGAGUAGACCUUATT against RAB5A: 0.244 (inactive); GCUUGACCCUUAGACGGAATT against LILRB3: 0.0304 (inactive).
Next, CUCUGGUAGAAUCCAAUUATT against GIN1: -0.0585 (inactive); CGUGGACAGCUGCAGAAAATT against EDIL3: 0 (inactive).
In the case of CACUAGUUUUGUUAGCGAATT against ATP13A4, the median seed-adjusted z-score is -1.09 (active).
As to CCUCAGGGAAGUACCCAAATT against RNASE8, the median seed-adjusted z-score is 0.00771 (inactive).
Under CCACAAGCUGCAUAAGAGATT against SPTBN4 stands -0.0625 (inactive).
Under UGCUCUCAGUGGAAGAGGATT against TNFRSF8 stands 0.739 (inactive); under GGUUCAUACAGACUCUUAUTT against PJA2, 0 (inactive).
For the sequence GUAUCGCAUUUCUACAGCATT against SAMHD1, the median seed-adjusted z-score is -1.33 (active).
In the case of GAAAGUUCAAGUACAGUGATT against CYP2E1, the median seed-adjusted z-score is 0.81 (inactive).
Turning to CCAUAGUAGUGACUACCAUTT against GRIA3, the median seed-adjusted z-score is -0.358 (inactive).
For the sequence GGCUCUUCAAGGCUAUGAATT against ANXA6, the median seed-adjusted z-score was -1.01 (active).
Next, CCACUGGAAUGGUACUUAUTT against UBR1: -0.775 (inactive); GCCUCAAUCUCUACUCGAATT against PCDHGA2: -0.8 (inactive); GGUCUACGUGAACAACUCUTT against KCNMB4: 0 (inactive).
Next, CAUCUUUGCUAGUAAUCUATT against UBA7: 2.41 (active); GAGAAACUAGAAUACAGAATT against ADPRH: -0.406 (inactive).
For the sequence GGGCUACCAUCUCCUUUCATT against SLC23A3, the median seed-adjusted z-score is -0.254 (inactive).
For GCACUUUUCGAGGAGGAGATT against SLC12A7, the median seed-adjusted z-score is -0.0309 (inactive).
With GCACUGUCACUAAGCAGAATT against CHEK2, the median seed-adjusted z-score was 0.585 (inactive).
Under GUUGUGGUCUGAUCAGUUATT against TUBA1A stands 0.284 (inactive); under AAUUGAGGAAUACAAAAGATT against PAX3, 0.0223 (inactive).
As to GCACGAUAUUAUGAUCCAATT against PPAT, the median seed-adjusted z-score is -1.51 (active).
CUAUAACUGUUCGUGCUUATT against USP47: the median seed-adjusted z-score was 0.3 (inactive).
Under GCGAAGUGUUCAGACCAAATT against HEATR1 stands -0.115 (inactive); under GAAGAAAUGUUGUUCGAAUTT against KAL1, 0.0824 (inactive); under GCAAGUGACUGCUAUCAAUTT against GRIA2, -1.02 (active).
Under GGAACUCUUUGCUGAAUUUTT against THOC4 stands -1.54 (active); under GCUAAAUGGAGGAGACUAATT against HHEX, -0.428 (inactive).
Next, AGGUCAAUGUGACUUUCCATT against KCNJ10: -0.0371 (inactive).
Consider CGACAUCUCACUCAUGAAATT against SF3A3, for which the median seed-adjusted z-score was -2.1 (active).
Next, UCACGGCUCUGUUGAAUGUTT against DUSP4: -0.176 (inactive); CAGUAAGAAGGGUUCAAUATT against BTK: -0.0648 (inactive).
On to GAGAGGUACCAGACCAUGATT against POLM, for which the median seed-adjusted z-score is -1.55 (active).
GAAGCUUACAGAUUCGAUATT against CNTNAP2: the median seed-adjusted z-score is -0.196 (inactive).
Under GCAUAAUAAGGGUAGGGAUTT against DDX53 stands -0.136 (inactive); under CCACCUUCAAUAUCGAGUUTT against DRD3, 0.0447 (inactive); under GAGAGCAACUUAAAGACGATT against ST18, 0.0762 (inactive).
Next, AGCCUAUGAUUUUCCUGAATT against PTF1A: 0.482 (inactive); GGAAGAGACUUUGUCCACATT against BIRC7: -1.44 (active).
Next, GAACCAAGAUCAUUAUGCATT against DNAJC2: -0.0357 (inactive); GGCUAUGAUCAAAUCCUUATT against SLC17A4: 0.262 (inactive); GGCCCUUGGCCUUACUAUGTT against ACSM2B: -0.0401 (inactive).
As to GGGUCAUUCUAUGGGCAAATT against OGFOD2, the median seed-adjusted z-score was 0.493 (inactive).
Regarding GAUUGCAUAUUACAAACGATT against GIN1, the median seed-adjusted z-score was -0.0585 (inactive).
Take CAGUGUUCCUAUUAGAUGATT against LONP2: the median seed-adjusted z-score is 1.52 (active).
Under AUACAGAUCUAAUAGAGUUTT against NAT1 stands -0.0665 (inactive); under GGGUUACCCUGGUCAUUAATT against ZNHIT2, -0.339 (inactive).
GAUACGCUAUGAACUCUCATT against RCE1: the median seed-adjusted z-score is -1.19 (active).
As to GAUGCGCACUCAGUCCUUATT against MLLT4, the median seed-adjusted z-score is -0.0762 (inactive).
Next, GCAUCCGAGAUGUGACUAATT against DIS3: 0.266 (inactive); CAAUAUGCCUUUCUCUACATT against DNASE1L3: 0.0678 (inactive).
Under GGGUGGGUUACAUAGCACATT against CLDN19 stands 0 (inactive); under GAGGGACCAUAGUAGAUCATT against CPSF6, -2.38 (active).
Under GUGCUCGAAUGAUAACUAUTT against RAB2A stands -0.038 (inactive).
GGAUCUAAUCUUAGAUGUATT against POLR2H: the median seed-adjusted z-score is -2.74 (active).
Under GGGUACAACUCUUUGAAGATT against MNAT1 stands -0.335 (inactive); under GGACUCAGCAGGAUACAAUTT against FOXJ2, -0.627 (inactive); under GAAUCACCAGCUAAACUAUTT against STARD6, 0.0605 (inactive).
Next, CCAUCGGACUGACAGUGAATT against COPZ1: -1.02 (active).
Under CCAGCUCCACGAAAAAGAATT against ZNF395 stands -0.0986 (inactive).
For the sequence GCGAAUUCAUAAGUCCAUUTT against MTMR9, the median seed-adjusted z-score is 0.133 (inactive).

(Values after PubChem BioAssay AID1347426 (Functional Genomics Laboratory (NCATS/FGL), 2020).)
